Screening data from PubChem.
PLK1 PBD inh – inhibitors of human PLK1 polo-box domain binding; P53350; Potency, µM, most hits filed as inhibitors; actives 2.8% (n = 360,000); Plk1 PBD binding of FITC phosphopeptide, fluorescence polarization; note: series mostly up to about 57 µM; nearly all actives have a fitted effect of over 65% in size
S-ASM inh – blocks human secretory acid sphingomyelinase; placental ASM, HMU-PC fluorogenic substrate, 60 min; Potency, µM (highest dose often 57.5 µM), actives largely listed as inhibitors; actives 0.006% (n = 340,000)
Target sequence (P17405 47-631 limits assumed): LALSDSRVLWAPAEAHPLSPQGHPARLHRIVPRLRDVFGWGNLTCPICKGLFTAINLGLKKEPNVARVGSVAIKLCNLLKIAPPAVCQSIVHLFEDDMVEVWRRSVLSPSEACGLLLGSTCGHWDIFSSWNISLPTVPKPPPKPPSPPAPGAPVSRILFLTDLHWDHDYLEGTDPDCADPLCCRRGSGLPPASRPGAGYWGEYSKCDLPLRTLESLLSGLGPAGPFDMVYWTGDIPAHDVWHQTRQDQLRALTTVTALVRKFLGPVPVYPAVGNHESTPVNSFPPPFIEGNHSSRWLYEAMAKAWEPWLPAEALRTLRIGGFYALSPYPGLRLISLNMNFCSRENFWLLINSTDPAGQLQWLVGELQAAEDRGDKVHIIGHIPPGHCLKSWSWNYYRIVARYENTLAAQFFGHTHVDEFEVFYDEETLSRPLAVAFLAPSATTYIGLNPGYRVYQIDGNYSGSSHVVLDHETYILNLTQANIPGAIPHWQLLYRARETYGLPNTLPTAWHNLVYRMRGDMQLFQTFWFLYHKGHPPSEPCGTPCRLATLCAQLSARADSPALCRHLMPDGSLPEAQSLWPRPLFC
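HMU-PC0 cleavage (9 uM final) by human placental ASM, 60 min at 37 °C following 10 min compound exposure at RT; stopped at pH 10, fluorescence Ex 386/Em 447 nm.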
Pin1 inh – human Pin1 inhibition; Q13526; Pin1 FP peptide displacement, HiFluor488, 10 min; Potency, µM (doses to about 115 µM), hits mostly inhibitors; actives 0.009% (n = 390,000); AID 504891; active = well fitted inhibition curve with a large enough effect in the polarisation, with a control signal flat, not every such curve was filed as active; inconclusive = small, poorly fitted or top-dose-only effect, or effect the other way, or a change in a side signal; inactive = no such curve, though single readings can be large or run the other way; the % refers to the polarisation
TDP1 block – TDP1 (human) enzyme inhibition | recombinant TDP1, AlphaScreen DNA substrate cleavage | Potency, µM (top dose mostly 130 µM), usual class: inhibitors | actives 0.28% (n = 350,000); note: nearly all actives have a fitted effect of over 40% in size
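Recombinant human Tdp1 (E. coli-expressed, 1 nM final) preincubated with compounds 15 min at room temperature, then 5'-biotin/3'-phosphotyrosine-FITC DNA substrate (15 nM final) added for 5 min. AlphaScreen beads (10 ug/ml final) added 10 min; cleavage lowers signal.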
VDR inhibitor – vitamin D3 receptor (human) inhibition. VDR-SRC2-3 peptide fluorescence polarization, 2 h. Potency, µM, usual class: inhibitors. P11473. actives 0.93% (n = 400,000)
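Two reagent solutions held at 4 deg C in the dark were dispensed, compounds pinned at 23 nl, and the mixture incubated 2 h at room temperature. Read-out: fluorescence polarization of VDR–SRC2-3 peptide binding.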
Tb PFK inh – T. brucei PFK enzyme inhibition. Potency, µM (top dose mostly 57.5 µM), hits mostly inhibitors. actives 0.17% (n = 330,000). AID 485367. O15648. T. brucei PFK, ADP-Glo luminescence; note: nearly all actives have a fitted effect of over 60% in size
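1.25 nM PFK with 0.5 mM F6P and 0.1 mM ATP in 0.1 M TEA pH 8.0, 5 mM MgCl2, incubated 45 min at room temperature; ADP measured by ADP-Glo luminescence; compounds titrated up to 57 uM.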
Hits are given with their value; . = inactive; ? = inconclusive; / = no result shown; [ ] = another dose, or the depositor's remark. Hits are enriched below; roughly 3.1% of the tested compounds scored in any of these assays. Unless noted, calls come from the whole dose curve; as a rule, active = well fitted curve in the direction sought with a large enough effect; inconclusive = small, poorly fitted or top-dose-only effect, or another doubt; inactive = no such curve, though single readings can be large; an effect the other way counts as inactive or inconclusive.

SMILES | PLK1 PBD inh | S-ASM inh | Pin1 inh | TDP1 block | VDR inhibitor | Tb PFK inh
CC(C)CCNC(=O)c1ccc(Cn2c(=O)c3cccn3c3cccnc32)cc1 | / | / | . | . | . | /
Cc1ccc(Cn2ncc3c4sc(C)cc4n(C)c3c2=O)cc1 | / | / | . | . | / | /
CCN1CCN(c2c(S(=O)(=O)c3ccc(C)c(C)c3)cnc3cc(OC)c(OC)cc23)CC1 | / | / | . | . | . | /
Cc1cc2[nH]c(=S)[nH]c2cc1C | 5.97µM | . | . | . | . | .
Cn1c(C(=O)NCCc2ccccc2)cc(=O)n(C)c1=O | 23.8µM | . | . | . | ? | .
CN(C)CCCOc1c2ccccc2n(Cc2ccccc2)[n+]1[O-] | / | / | / | . | . | /
N#Cc1c(-c2cccc(Br)c2)cc(-c2ccco2)[nH]c1=O | 13.4µM | . | ? | . | . | .
O=C(Nc1cccc(C(F)(F)F)c1)c1cnn(-c2cccc(F)c2)c1C1CCNCC1 | / | / | . | . | . | /
CCOc1ccccc1NC(=O)COC(=O)CN(C)S(=O)(=O)c1ccc(C)cc1 | 26.7µM | . | . | . | ? | ?
COc1ccccc1NC(=O)c1c(NCc2sccc2C)sc2c1CCCCC2 | / | / | ? | . | . | /
CCOC(=O)c1cnn(-c2cccc(Cl)c2)c1C1CCN(C(=O)OC(C)(C)C)CC1 | / | / | . | . | . | /
COc1ccc(/C=C2/Sc3ccc(C(=O)N4CCOCC4)cc3NC2=O)cc1OC | 27µM | . | . | . | . | .
Cc1ccc(/C(N)=N/OC(=O)CCCc2ccccc2)cc1 | . | . | . | 50µM | . | .
CCOC(=O)c1c(C)oc2c1c(CN1CCN(CCO)CC1)c(O)c1ccccc12 | 1.7µM | . | ? | . | ? | .
Clc1ccccc1COc1ccc(/C=N/n2cnnc2)cc1 | . | . | . | 79.4µM | . | .
C/C(=N\Nc1nc2ccccc2c(=O)n1O)c1ccco1 | 21µM | . | . | / | . | .
Clc1ccccc1OCc1nnc(-c2ccccc2Br)o1 | . | . | . | . | . | .
CC(C)(C)n1cnc2cc(NCc3ccc(Br)cc3)ccc21 | 21µM | . | . | / | ? | .
COc1ccc(C(=O)NCC(c2ccc(N(C)C)cc2)N2CCc3ccccc32)cc1 (stereo unspecified) | / | / | . | . | . | /
CCN(CC)S(=O)(=O)c1ccc(Cl)c(NC(=O)c2ccccc2C)c1 | 21µM | . | . | . | . | .
COC(=O)c1ccc(NC2=CC(=O)CC(C)(C)C2)cc1 | 3.4µM | . | . | . | . | .
CC(C)N(CCCNC(=O)CC1Oc2ccccc2NC1=O)Cc1ccccc1 (stereo unspecified) | 27µM | . | . | . | . | .
Cc1cc2c(s1)c1cnn(Cc3c(F)ccc(Cl)c3F)c(=O)c1n2C | / | / | . | / | / | /
CN(C)c1ccc(N/C=C/C(=O)c2ccco2)cc1 | . | . | . | . | 89.1µM | .
COc1ccc(NC(=O)c2c(C)nn(-c3ccccc3)c2Cl)cc1 | . | . | . | / | . | .
SMILES | PLK1 PBD inh | S-ASM inh | Pin1 inh | TDP1 block | VDR inhibitor | Tb PFK inh
COc1ccc(C(=O)NCc2ccc3c(c2)CCN3C(=O)c2ccc(Cl)cc2)c(OC)c1 | / | / | . | . | . | /
CN(C)Cc1cc(C(C)(C)C)cc(C(C)(C)C)c1O | . | . | . | . | . | .
CC1CC(=O)c2c(cc3c(-c4c(O)cc(O)c5c(O)c6c(cc45)OC(C)CC6=O)c(O)cc(O)c3c2O)O1 (stereo unspecified) | 26.7µM | . | ? | . | ? | .
COc1cc(C2Nc3ccccc3C(=O)N2NS(C)(=O)=O)c([N+](=O)[O-])cc1OC (stereo unspecified) | . | . | . | / | ? | .
Cc1cc(C)n2c(SCC(=O)Nc3ccccc3)nnc2n1 | . | . | . | . | . | .
Nc1c(C(=O)O)sc2nc(-c3ccccc3)cc(-c3ccc(Cl)cc3)c12 | ? | . | ? | 71µM | . | .
CCOC(=O)Cc1csc(NC(=O)CSc2nnc(C3CC3)n2C)n1 | . | . | . | . | . | .
CN1CCN(c2oc(/C=C/c3ccc(F)cc3)nc2C#N)CC1 | / | / | . | . | . | /
CCOc1ccccc1C(=O)Nc1c(C(=O)Nc2ccc(F)cc2)oc2ccccc12 | / | / | . | . | . | /
COc1cc(C2OC(=O)c3c2ccc(OC)c3OC)ccc1O (stereo unspecified) | / | / | / | / | / | .
CC1=NN(C(N)=S)C(=O)C1N=Nc1c(Br)cc(Br)cc1Br (stereo unspecified) | 24µM | . | . | / | ? | .
Cc1cc(C)c(S(=O)(=O)NCC(c2ccco2)N2CCOCC2)c(C)c1 (stereo unspecified) | / | / | . | . | . | /
c1nc(NCc2ccc3c(c2)OCO3)c2cc(-c3ccoc3)ccc2n1 | / | . | . | . | . | .
O=[N+]([O-])c1ccc(O)c(/C=N/n2cnc3ccccc32)c1 | . | ? | . | . | . | .
O=C(N/N=C/c1cc(Br)c(O)c(Br)c1)c1cc2c(ccc3ccccc32)o1 | 21µM | . | / | . | . | .
Cc1cccc(C)c1NC(=O)CSc1nnc(C)n1CC1CCCO1 (stereo unspecified) | 24µM | . | . | . | . | .
COc1ccc(-c2csc(Nc3ccc(S(=O)(=O)Nc4cc(OC)nc(OC)n4)cc3)n2)cc1 | 24µM | . | . | . | . | .
c1csc(C2Nc3cccc4cccc(c34)N2)c1 | 29.9µM | . | ? | . | ? | .
O=C(N/N=C/c1ccc([N+](=O)[O-])o1)c1cc2c(ccc3ccccc32)o1 | 15µM | . | ? | . | . | .
CCC(=O)Nc1ccc(NC(=O)CSc2nnc(-c3ccc(O)cc3)n2CC2CCCO2)cc1 (stereo unspecified) | . | . | . | . | . | .
CCN(C(=O)c1nn(C)c2c1CSc1ccccc1-2)c1cccc(C)c1 | / | / | . | . | . | /
Clc1ccc(N2O[C@H]3C=C[C@@H]2C3)nc1 | 30µM | / | / | / | / | /
CC1(C)CC(=O)C2=C(C1)NC(SCC(N)=O)=C(C#N)C21CCCCC1 | . | . | . | . | . | .
O=C(NNc1ccc(F)cc1F)c1cccs1 | / | / | . | / | . | /
O=C(NCCN1CCOCC1)c1ccc(Cl)c(Cl)c1 | . | . | . | / | . | .
SMILES | PLK1 PBD inh | S-ASM inh | Pin1 inh | TDP1 block | VDR inhibitor | Tb PFK inh
CCOC(=O)c1c(C)oc2c1c(C(c1ccncc1)N1CCOCC1)c(O)c1ccccc12 (stereo unspecified) | 11µM | . | . | . | ? | .
CC(C)CN(CCCNC(=O)CC1Oc2ccccc2NC1=O)CC(C)C (stereo unspecified) | . | . | . | . | . | .
COc1ccc(N=C2C(=O)N3c4c(cccc42)C(C)=CC3(C)C)cc1 | . | . | . | . | 50.1µM | .
C/C(=C(/CCO)SSC[C@@H]1CCCO1)N(C=O)Cc1cnc(C)nc1N | / | / | / | .[21 µM] | 14µM | /
N#Cc1c(-c2ccccc2)nc(SCc2cccc(Cl)c2)[nH]c1=O | 27µM | . | . | / | . | .
O=C(CSc1nc(-c2ccc(F)cc2)nc2c1Cc1ccccc1O2)Nc1ccc(C(=O)O)cc1 | 15µM | . | ? | 5µM | . | ?
CC(C)(C)N1CSC(=S)N(Cc2ccccc2)C1 | ? | . | . | . | ? | .
CCC(=O)c1ccc(OCC(=O)c2ccc3c(c2)NC(=O)CO3)cc1 | ? | . | . | . | . | .
O=C(Nc1ccccc1)Nc1ccc2nnsc2c1 | 30µM | . | . | . | . | .
N#Cc1c(SCC(=O)Nc2nccs2)sc2c(O)cc(=O)[nH]c12 | ? | . | ? | / | . | .
S=C(NCCCc1cnc[nH]1)NCCN(Cc1ccc(Cl)c(Cl)c1)c1ccc(Br)cn1 | / | / | . | / | / | /
